Screening results as filed in PubChem.
Shown is part of a subset that was picked to be rich in hits.
TbPYK inhibitor: qHTS of Trypanosoma Brucei Inhibitors; pyruvate kinase (Trypanosoma brucei), Q57TT1; TbPYK enzyme, Kinase-Glo Plus ATP luminescence, 45 min; Potency, µM (highest dose often 76.8 µM), for inactives: top-dose activity, negative = inhibition, hits mostly inhibitors; hit rate 0.12% among 410,000; note: potency is the fitted concentration of half-maximal effect; % is set by controls: 0 for no effect and ±100 for the full control effect; nearly all actives have a fitted effect of over 50% in size
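Assay buffer: 50 mM TEA pH 7.2, 100 mM KCl, 10 mM MgCl2, 0.05% BSA, 0.01% Tween-20. Pyruvate kinase from T. brucei plus substrate met compound, then ADP (130 uM final). Luminescence was read post 45 min RT.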
LmPK inhibitor: qHTS Assay for Inhibitors of Leishmania Mexicana Pyruvate Kinase (LmPK). purified LmPK, Kinase-Glo ATP luminescence, 1 h. Potency, µM (doses to about 57.5 µM), without a hit: at the highest dose activity change, negative = inhibition, usual class: inhibitors. hit rate 0.37% among 290,000. AID 1721, 2009; note: potency is the fitted concentration of half-maximal effect; % is set by controls: 0 for no effect and ±100 for the full control effect
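Pyruvate kinase activity monitored as ATP production (luciferase luminescence). Conditions: 0.1 nM enzyme, 0.5 mM PEP, 0.1 mM ADP, 1 h, RT; normalized against uninhibited and no-enzyme wells.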
Shiga inhibitor: A qHTS for Small Molecule Inhibitors of Shiga Toxin. hit rate 9.2% among 290,000. Vero cells, Shiga toxin protein synthesis inhibition reporter. inhibition, % at 38.7 µM; in the data active = inhibition mostly above about 28%, no sharp cut-off; inactive = mostly below about 43%; note: 0% is about no effect
FBPA Giardia inh: qHTS Assay for Inhibitors of Fructose-1,6-bisphosphate Aldolase from Giardia Lamblia; A8B2U2; Potency, µM (highest dose often 59.6 µM), for the others: at the top dose activity, negative = inhibition, actives largely listed as inhibitors; hit rate 0.71% among 290,000; purified Giardia FBPA; note: potency is the fitted concentration of half-maximal effect; % is set by controls: 0 for no effect and ±100 for the full control effect; nearly all actives have a fitted effect of over 55% in size
Target sequence (A8B2U2 whole entry, looked up): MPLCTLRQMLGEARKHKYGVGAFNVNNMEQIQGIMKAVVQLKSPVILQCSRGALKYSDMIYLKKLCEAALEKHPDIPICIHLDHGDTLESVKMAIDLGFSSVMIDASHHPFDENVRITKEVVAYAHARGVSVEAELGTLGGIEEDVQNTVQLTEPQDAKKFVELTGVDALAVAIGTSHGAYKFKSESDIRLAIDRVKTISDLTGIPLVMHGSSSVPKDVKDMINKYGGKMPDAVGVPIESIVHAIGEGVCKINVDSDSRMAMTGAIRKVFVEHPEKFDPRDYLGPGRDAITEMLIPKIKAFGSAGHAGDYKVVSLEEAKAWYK
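40 nM FBPA preincubated 10 min at RT with compound (up to 57.5 uM final), then substrate plus GAPDH/TPI/NAD/arsenate coupling and diaphorase/resazurin added. Fluorescence read after 20 min at RT, 525/598 nm.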
Cycloheximide cs: Cycloheximide Counterscreen for Small Molecule Inhibitors of Shiga Toxin; max response, %; AID 2314, 2010; hit rate 12% among 300,000; cell reporter, cycloheximide protein synthesis inhibition counterscreen; in the data active = max response mostly above about 13%, no sharp cut-off; inactive = mostly below about 14%; note: read at 38.3 µM for the half of the compounds with a filed dose; 0% is about no effect
RE007 growth inh: qHTS Assay for Inhibitors of the HIV-1 protein Vpr; hit rate 0.21% among 360,000; S. pombe RE007 Vpr strain, BacTiter-Glo ATP luminescence, 24 h; Potency, µM (doses to about 92.2 µM), for inactives: at the top dose activity change, negative = less growth, most hits filed as inhibitors; active = well fitted falling curve with a large enough effect; inconclusive = small, poorly fitted or top-dose-only effect; inactive = no such curve, though single readings can be large or run the other way; note: potency is the fitted concentration of half-maximal effect; % is set by controls: 0 for no effect and ±100 for the full control effect; nearly all actives have a fitted effect of over 50% in size
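Fission yeast strain RE007, carrying one chromosomally integrated HIV-1 vpr copy, was seeded at OD 0.01 in PMG+AL medium with 23 nL pinned compound. After 24 h at 30 °C and 99% humidity, viability was read by BacTiter-Glo luminescence.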
Numbers without * were called inactive; ? = inconclusive; / = no result given; [ ] = another dose, or the depositor's remark. Unless noted, calls come from the whole dose curve; as a rule, active = well fitted curve in the direction sought with a large enough effect; inconclusive = small, poorly fitted or top-dose-only effect, or another doubt; inactive = no such curve, though single readings can be large; an effect the other way counts as inactive or inconclusive.

SMILES | TbPYK inhibitor | LmPK inhibitor | Shiga inhibitor | FBPA Giardia inh | Cycloheximide cs | RE007 growth inh
CCOc1ccc(NC(=O)NC(C)CC)cc1 (configuration not stated) | 4.6% | -10.0% | 42.2* | 2.1% | 40.0* | 0.0%
Cc1ccc(OCC(=O)Nc2c(Cl)ccc3nsnc23)cc1C | -3.2% | / | / | / | / | /
CN(C)c1ccc(/C=C/c2cc[n+](C)cc2)cc1 | -1.3% | 2.7% | -17.1 | -8.1% | -2.9 | ?
O=c1c(O)c(-c2ccc3c(c2)OCO3)oc2ccccc12 | 2.4% | 5.4% | 21.9 | -21.9% | 34.5* | -22.1%
COCOc1c2c(c(OCOC)c3c(OCOC)cccc13)/C(=N/NS(C)(=O)=O)C1=C2CCCC1 | / | / | / | -25.2% | / | /
c1ccc(-c2noc(-c3ccno3)n2)nc1 | 0.3% | -8.7% | 48.5* | -2.9% | 30.7* | -9.6%
CC[C@H](C)[C@H](NC(=O)CNC(=O)[C@H](C)NC(=O)[C@H](C)N)C(=O)NCC(=O)N[C@H](C(=O)N[C@@H](CC(C)C)C(=O)N[C@H](C(=O)N[C@H](C(=O)O)C(C)C)[C@@H](C)O)[C@@H](C)CC | / | / | -6.1 | 3.5% | -6.3 | /
CCc1ccc(NC(=O)N(CCN2CCOCC2)Cc2ccc3c(c2)CCCN3CC)cc1 | -8.9% | 1.3% | 37.5 | ? | 25.5* | -22.2%
C=CCN1c2ccccc2[C@]23C[C@@H](C(=O)OC)N(S(=O)(=O)c4ccc(C#N)cc4)C2=NC(C(=O)OC)=C(C(=O)OC)[C@H]13 | / | -6.3%[11.5 µM] | / | 0.6%[12.9 µM] | / | /
COc1ccc2cc(CNc3ccc(C)cc3)c(=O)n(CC(=O)Nc3cccc(Cl)c3C)c2c1 | 3.2% | / | / | / | / | /
CCNC(=O)c1ccc2nc(CCc3ccccc3)oc2c1 | 3.9% | / | / | / | / | /
Clc1ccc(-c2csc(N3CCCCCC3)n2)cc1 | 0.1% | 1.1% | 57.3 | 0.8% | 21.8* | -7.6%
CC(C)(C)c1ccc(CNc2ccc([N+](=O)[O-])cn2)cc1 | 2.1% | -2.4% | 80.5* | -3.8% | 23.5* | -15.3%
CCOC(=O)c1cnn(-c2cccc(Cl)c2)c1N | / | 0.6% | 60.8* | 5.9% | 34.4* | -0.6%[3.69 µM]
CCOc1ccc(NC(=O)CN(c2ccc(OC)cc2)S(=O)(=O)c2cccs2)cc1 | 1.4% | / | / | / | / | -7.3%
O=C1/C(=C\c2ccc(-c3ccccc3[N+](=O)[O-])o2)C(c2ccccc2)=NN1c1ccccc1 | -3.4% | -10.9% | -0.3 | -2.8% | 1.6 | 15.2%
Cc1cccc(CNc2cc(-c3cccc(C#N)c3)ncn2)c1 | / | / | / | -7.6% | / | /
CN(C)c1ccc(/C=N/N2CCN(c3ccccn3)CC2)cc1 | -19.0% | ? | 90.7* | 1.0% | 34.4* | -11.6%
Nc1ccc(NC(=O)c2cccs2)cc1 | 0.3% | 0.3% | 23.3 | -0.2% | 20.7* | -8.0%
COc1ccc(C(=O)COC(=O)c2cncc(Br)c2)cc1 | 4.4% | / | / | / | / | 10.1%
Cc1ccc(/C=C(\NC(=O)c2ccccc2)C(=O)NCCc2ccccn2)o1 | 0.4% | -0.4% | 23.9 | -17.7% | 11.1* | 25.1%
Cc1ccc(/C=C2\SC(N3CCCCC3)=NC2=O)cc1 | -3.9% | -0.9% | 72.8* | -5.4% | 42.4* | -23.6%
CCOc1ccc(/C=C/C(=O)c2ccccc2)cc1 | -6.3% | 15.8µM* | 43.4 | -2.3% | 31.0* | /
Cc1ccc(Nc2ccc(-n3ccnc3)nn2)cc1C | -7.8% | 3.6% | 2.4 | 4.3% | 22.4* | -15.2%
COc1ccc(-c2cc(C(=O)N3CCN(S(=O)(=O)c4ccccc4)CC3)[nH]n2)cc1 | -1.8% | -2.7% | 19.9 | -13.2% | 5.9* | -20.3%
SMILES | TbPYK inhibitor | LmPK inhibitor | Shiga inhibitor | FBPA Giardia inh | Cycloheximide cs | RE007 growth inh
O=[N+]([O-])c1ccc(NCCc2ccccc2)c(Br)c1 | 6.1% | -3.5% | 35.0 | 2.9% | 11.1 | /
Cc1cc(NC(C)c2ccccc2)n2ncc(-c3ccccc3)c2n1 (configuration not stated) | -10.6% | 8.8% | 68.7* | 0.7% | 43.7* | -4.0%
CC#CCN1c2ccccc2[C@]23C[C@@H](C(=O)OC)N(S(=O)(=O)c4cccs4)C2=NC(C(=O)OC)=C(C(=O)OC)[C@H]13 | / | 2.5%[11.5 µM] | / | 4.2%[12.9 µM] | / | /
COc1cccc(-n2c(SCc3ccc(F)cc3)nc3c([nH]c4ccccc43)c2=O)c1 | 4.7% | / | / | / | / | /
CCOc1ccc(C(=O)c2cn(Cc3ccc(Cl)cc3)c3cc(OC)c(OC)cc3c2=O)cc1 | -5.2% | / | / | / | / | /
Cc1ccc(N(CC(=O)N/N=C/c2ccc(OC3CSC3)cc2)S(=O)(=O)c2ccccc2)cc1 | -4.1% | 1.5% | -4.3 | 12.4% | -1.5 | -3.7%
CC(C)Oc1cccc(C(=O)N/N=C/c2ccoc2)c1 | -3.8% | -2.6% | 60.8* | / | 49.1* | -9.6%
O=C(Nc1cccc(Cl)c1)C1COc2ccccc2O1 (configuration not stated) | -0.7% | 1.9% | 29.3 | 3.5% | 16.4* | -14.8%
